Screening results from PubChem BioAssay.
Most compounds without a hit are left out; they make up all but 3.4% or so of the library.
Tau fluor cs: counter-screen for tau fibril formation inhibitors. Potency, µM (highest dose often 57.7 µM), without a hit: at the highest dose activity change, negative = decrease. AID 1463. 280,000 compounds, 0.93% hits. tau K18 P301L Alexa594 fluorescence, heparin fibrillization; note: nearly all actives have a fitted effect of over 55% in size
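Human tau K18 P301L (15 uM unlabeled, 0.24 uM Alexa 594-labeled) in 100 mM sodium acetate pH 7 with 20 uM heparin, 6 hr at 37 C. ThT 30 uM added, 1 hr ambient; Alexa 594 FP and total fluorescence read at 555/632 nm.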
GoLoco inh red: inhibitors of human Gai1-RGS12 GoLoco interaction (red fluorophore); P63096; Gai1:RGS12 GoLoco peptide FP, rhodamine, 10 min; Potency, µM (titrated, usually from 61.6 µM), for the others: at the highest dose activity, negative = inhibition, hits mostly inhibitors; 230,000 compounds, 0.44% hits; active = well fitted inhibition curve with a large enough effect, not every such curve was filed as active; inactive = no such curve, though single readings can be large or run the other way; note: nearly all actives have a fitted effect of over 30% in size
Tau fibril ThT: tau fibrillization inhibition (ThT binding). P10636. recombinant tau K18 P301L (four-repeat tau fragment), heparin-induced fibrillization, ThT fluorescence. Potency, µM (top dose mostly 57.4 µM), for the others: top-dose activity, negative = inhibition, actives largely listed as inhibitors. 270,000 compounds, 2.1% hits; note: nearly all actives have a fitted effect of over 55% in size
Target sequence (P10636 561-689 P618L limits assumed): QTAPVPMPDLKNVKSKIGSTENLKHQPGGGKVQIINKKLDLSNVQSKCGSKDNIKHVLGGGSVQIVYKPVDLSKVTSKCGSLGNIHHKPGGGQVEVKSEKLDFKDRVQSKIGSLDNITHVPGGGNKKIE
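Heparin-induced (20 uM) aggregation of recombinant human K18 P301L tau, 15 uM unlabeled with 0.24 uM labeled, pH 7 acetate buffer, 6 hr at 37 C with compound. Fibrils quantified by 30 uM ThT fluorescence after 1 hr ambient incubation.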
Tau fibril FP: blocks human tau fibril formation measured by polarization; P10636; K18 P301L tau heparin fibrillization, Alexa594 FP, 6 h; Potency, µM (highest dose often 57.7 µM), for inactives: at the highest dose activity, negative = inhibition, most hits filed as inhibitors; 280,000 compounds, 0.39% hits; note: nearly all actives have a fitted effect of over 55% in size
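FP of Alexa 594-tau after heparin (20 uM) induction. Substrate: human K18 P301L, 15 uM unlabeled, 0.24 uM labeled. Buffer 100 mM sodium acetate pH 7. 6 hr, 37 C.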
KDM4E inh: JMJD2E (human) inhibition | B2RXH2 | JMJD2E catalytic domain, FDH-coupled NADH fluorescence (FDH is formaldehyde dehydrogenase) | Potency, µM (titrated, usually from 57.1 µM), for the others: at the highest dose activity change, negative = inhibition, most hits filed as inhibitors | 230,000 compounds, 1.6% hits | AID 2147; active = well fitted inhibition curve with a large enough effect, not every such curve was filed as active; inconclusive = small, poorly fitted or top-dose-only effect, or another doubt; inactive = no such curve, though single readings can be large or run the other way;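 note: 0% = wells with enzyme and -100% = buffer wells without enzyme; nearly all actives have a fitted effect of over 50% in size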
Target sequence (B2RXH2 1-337 limits assumed): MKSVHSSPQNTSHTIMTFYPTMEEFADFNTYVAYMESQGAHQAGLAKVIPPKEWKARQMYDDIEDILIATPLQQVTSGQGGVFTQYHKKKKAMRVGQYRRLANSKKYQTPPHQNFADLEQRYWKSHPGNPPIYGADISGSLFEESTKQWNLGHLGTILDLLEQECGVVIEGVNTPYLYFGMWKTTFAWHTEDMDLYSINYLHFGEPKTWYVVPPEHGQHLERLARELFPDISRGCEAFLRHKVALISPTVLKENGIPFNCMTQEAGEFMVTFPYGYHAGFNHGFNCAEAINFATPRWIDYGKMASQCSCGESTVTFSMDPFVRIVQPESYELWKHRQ
* hit, by the source's call; ? = inconclusive; . = not tested or not shown; [ ] = dose if it differs, or a comment. Unless noted, calls come from the whole dose curve; as a rule, active = well fitted curve in the direction sought with a large enough effect; inconclusive = small, poorly fitted or top-dose-only effect, or another doubt; inactive = no such curve, though single readings can be large; an effect the other way counts as inactive or inconclusive. Unless noted, % is set by controls: 0 for no effect and ±100 for the full control effect; potency is the fitted concentration of half-maximal effect.

SMILES | Tau fluor cs | GoLoco inh red | Tau fibril ThT | Tau fibril FP | KDM4E inh
COc1c(O)ccc(/C=C(\C#N)c2nc3ccccc3[nH]2)c1[N+](=O)[O-] | ? | -0.1% | 7.08µM* | 8.7% | ?
CCOC(=O)c1ccn(-c2nc(-c3cccc(OC)c3)cc(C(F)(F)F)n2)n1 | -28.3% | . | ? | 13.9% | .
Nc1nc2c(c(=O)[nH]1)C(c1ccccc1)C1=C(N2)c2ccccc2C1=O (centres undefined) | ? | 15.3% | 6.31µM* | 6.0% | ?
COc1cccc(NC(=O)N(Cc2c[nH]c3ccccc23)C2CCCCCC2)c1 | ? | . | -12.1% | -17.4% | .
COc1ccc(CCn2c(N)c(C(=O)NCc3ccco3)c3nc4ccccc4nc32)cc1OC | ? | 29.4% | 17.8µM* | 31.6µM* | ?
CCN(Cc1ccccc1)c1ccc(/C=N/NS(=O)(=O)c2cccc([N+](=O)[O-])c2)cc1 | 7.94µM*[quencher] | 21.1% | ? | 18.0% | ?
O=C(CNc1ccc2ccccc2c1)N/N=C/C=C/c1cccc([N+](=O)[O-])c1 | 7.08µM*[quencher] | 11.2% | ? | 7.0% | -0.9%
C=CCn1c(COc2ccccc2)nnc1SCC(=O)N/N=C/c1ccc(C)cc1 | -11.2% | -7.9% | -13.7% | 8.9% | 1.0%
CCC(=O)N1CCCc2cc(S(=O)(=O)Nc3ccc(C)c(C)c3)ccc21 | -12.3% | . | 1.3% | -4.6% | .
CC1CC(CC(=O)Nc2nc(-c3ccccc3)cs2)C(=O)O1 (centres undefined) | 3.3% | 5.5% | 5.8% | 3.0% | -4.2%
c1ccc(CSc2nnc(-c3ccco3)n2Cc2ccco2)cc1 | -24.8% | -13.7% | ? | -12.6% | -1.3%
COc1cc(NC(=O)CSc2nc3ncccc3o2)cc(OC)c1 | 0.3% | . | 3.1% | -7.4% | .
COc1ccccc1NC(=S)NNC(=O)c1nn(C)c(C)c1Cl | -12.8% | -1.5% | ? | 3.8% | 14.1µM*
Fc1ccc(C2CC(c3ccco3)=NN2c2ccccc2)cc1 (centres undefined) | 4.3% | -28.3% | 1.1% | 3.5% | 4.5%
O=C(C1CCC1)N1CCc2cc(S(=O)(=O)N3CCN(c4ccccc4)CC3)ccc21 | -21.3% | . | -13.0% | 7.5% | .
CCOC(=O)c1ccc(N2NC(=O)/C(=C/c3ccc(OC(=O)c4ccco4)c(OC)c3)C2=O)cc1 | ? | -17.3% | 22.4µM* | 8.7% | -4.9%
CCC1=NN2C(=N)/C(=C/c3c(C)nn(-c4ccccc4)c3Cl)C(=O)N=C2S1 | 10.6% | 11.1% | -11.9% | -3.1% | -5.1%
O=C(O)c1ccc(NC2=C(N3CCOCC3)C(=O)c3ccccc3C2=O)cc1 | ? | 1.4% | 17.8µM* | ? | -29.6%
CCc1ccccc1NS(=O)(=O)c1ccc2[nH]cc(C(=O)NCC3CCCO3)c(=O)c2c1 (centres undefined) | ? | 12.4% | -4.5% | ? | ?
CC(C)c1ccc(NC(=O)c2ccc(=O)n(Cc3ccccc3)c2)cc1 | ? | . | -12.9% | -5.0% | .
COc1cccc(/C=N/NC(=O)c2[nH]c(C)c(C(=O)N/N=C/c3cccc(OC)c3O)c2C)c1O | ? | 15.3% | ? | 13.0% | 25.1µM*
O=C(/C=C/c1ccccc1)c1cc(Br)ccc(=O)c1O | ? | 95.2% | 14.1µM* | ? | 12.6µM*
CSc1cccc(NC(=O)/C=C/c2cccc(Cl)c2)c1 | 12.6µM*[quencher] | 12.9% | 18.5% | ? | ?
O=C(/C=C1\C(=O)Nc2ccccc21)/C=C1\C(=O)Nc2ccccc21 | -24.5% | -24.9% | 28.2µM* | ? | ?
Fc1cccc(Nc2ncnc3c2cnn3-c2ccccc2)c1 | ? | 1.4% | ? | 25.1µM* | ?
SMILES | Tau fluor cs | GoLoco inh red | Tau fibril ThT | Tau fibril FP | KDM4E inh
CN(C)c1cncc(C(=O)O)c1 | 0.6% | 10.3% | -3.3% | 2.4% | ?
CCC1CN(C(=O)NCc2ccc(F)cc2)c2cc(C)ccc2O1 (centres undefined) | ? | . | 4.1% | ? | .
COc1ccccc1NC(=S)NNC(=O)c1nn(C)c(C)c1Br | -16.7% | -6.0% | ? | -4.5% | 7.94µM*
Cc1ccc(OCC(=O)Nc2ccc3nc(SCC(=O)N4CCCC4)sc3c2)cc1C | -21.9% | . | ? | -4.6% | .
NS(=O)(=O)c1ccc(Oc2ccc(S(N)(=O)=O)cc2)cc1 | 5.9% | 4.6% | 3.8% | 2.7% | 1.9%
CN1CCN(C2=C(Cl)C(=O)N(c3ccc(Cl)c(Cl)c3)C2=O)CC1 | -27.9% | -2.1% | 14.1µM* | ? | 0.4%
Cc1sc2ccc3sccc3c2[n+]1C | -24.4% | -1.4% | 25.1µM* | ? | 14.1µM*
O=C(Oc1c(CN2CCOCC2)cc(Cl)c2cccnc12)c1ccccc1 | -19.9% | 3.5% | ? | ? | -19.6%
Cc1ccc(NC(=S)/C(=C(\[O-])c2ccc(Cl)s2)[n+]2cccc(CO)c2)cc1C | -25.3% | 22.1% | ? | -4.8% | -6.0%
COc1ccc(-c2c(N)nnc3c2[nH]c2ccccc23)cc1OC | -24.2% | . | ? | -11.7% | 1.5%
Cc1ccccc1CSc1cn(CCNC(=O)c2cccs2)c2ccccc12 | 7.94µM*[quencher] | . | ? | -16.7% | .
N=C1/C(=C/c2cccn2-c2ccc([N+](=O)[O-])cc2)C(=O)N=C2SC=CN12 | -1.3% | 7.1% | -4.5% | 5.8% | 0.7%
COc1ccc(OCCSCc2nnc(NC(=O)Nc3ccc(Cl)cc3)s2)cc1 | -23.0% | 7.5% | 0.6% | 28.2µM* | 13.6%
CCOC(=O)c1cccc(NC(=O)COc2ccc([N+](=O)[O-])cc2)c1 | ? | 6.3% | ? | -5.0% | 8.7%
Cc1ccc2c(Cl)cc(Cl)c(OCC(=O)NCc3ccco3)c2n1 | -29.8% | 30.5% | ? | ? | 25.1µM*
O=C1Nc2ccc(Br)cc2/C1=C/C(=O)c1ccc2c(c1)OCO2 | ? | 7.4% | 25.1µM* | 11.8% | -4.6%
Cn1nnc2c(NCc3ccc(Cl)cc3)ncnc21 | 1.9% | . | -2.6% | -1.5% | .
COc1ccc(/C=C/C=C2\N=C(SC)SC2=O)cc1 | -28.7% | -4.5% | 3.98µM* | ? | -0.3%
Cn1c(=O)c2c(nc(N/N=C/c3ccc(OC(=O)c4ccco4)cc3)n2Cc2ccccc2)n(C)c1=O | 11.2µM*[quencher] | -0.5% | ? | 10.3% | ?
COc1cc2cc(CNc3ccccc3)c(=O)n(CC(=O)Nc3cc(C)cc(C)c3)c2cc1OC | ? | . | -9.4% | ? | .
Cc1cc(C)cc(-n2ccn(CC(=O)c3ccc(F)cc3)c(=O)c2=O)c1 | -14.0% | . | -4.0% | 1.3% | .
Cc1ccc2oc(=O)n(Cc3ccccc3Cl)c2c1 | -19.8% | . | -11.3% | -3.1% | .
Cc1nc(NC(=O)c2ccco2)sc1-c1csc(Nc2ccc(Cl)cc2)n1 | ? | 30.8% | 7.08µM* | 9.7% | -14.5%
